MITF inhib: blocks MITF activity; TRPM1 promoter luciferase, luminescence, 24 h; inhibition, % (test concentration not listed); 37,000 tested, 0.28% active; in the data active = inhibition above about 85%;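 also: human melanocyte line stably carrying TRPM1 promoter luciferase reporter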
Shh pathway inh: Sonic Hedgehog pathway inhibition | inhibition, % (concentration not given with the values) | AID 2313 | Shh-LIGHT2 Gli-luciferase reporter, 30 h | 22,000 tested, 2.1% active;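 active = mean inhibition across valid replicates above about 65%, limit read from the data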;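 also: pathway switched on by Shh-conditioned medium diluted 1 in 25 in low serum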
PD-1 reversal: reversal of PD-1 mediated T-cell inhibition; primary human CD4 T cells, PD-L1 beads, CellTiter-Glo 96 h; activation, % (test concentration not listed); 29,000 tested, under 10 active; call rule not given here;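 also: 0% = median vehicle wells and 100% = positive control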
YB-1 expr inh: YB-1 expression inhibition; U2OS, qRT-PCR YB-1 vs CDIP delta delta Cp, 16 h; active compounds read high; zero = DMSO, each unit about twofold; delta delta Cp (YB-1 minus CDIP) (no concentration beside the values); 30,000 tested, 0.37% active;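 active = delta delta Cp rounded down to an integer at or above 3, about 3 SD of DMSO wells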;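 also: higher means less YB-1 transcript or more CDIP transcript relative to DMSO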
NOMO-1 viab: STK33 inhibitor candidate reducing NOMO-1 cell viability | NOMO-1 AML viability, CellTiter-Glo luminescence, 72 h | inhibition, % (concentration not given with the values) | 37,000 tested, 7.5% active | AID 2330; in the data active = inhibition above about 80%
Starred values were filed as active, the others as inactive; u = inconclusive; x = no result shown; ! = not active in a repeat. The list is not random: actives were taken first. Their share in the collection is about 7.4%.

SMILES	MITF inhib	Shh pathway inh	PD-1 reversal	YB-1 expr inh	NOMO-1 viab
COc1ccc(CN(C)C[C@H]2Oc3ccc(NC(=O)Nc4ccc(C(F)(F)F)cc4)cc3C(=O)N([C@@H](C)CO)C[C@H]2C)cc1	-5	45	-6	-0.14	126*
C[C@H]1CN([C@@H](C)CO)C(=O)CCCn2cc(nn2)CO[C@@H]1CN(C)S(=O)(=O)c1ccc2c(c1)OCCCO2	x	x	x	-0.014	x
C[C@@H]1CN([C@H](C)CO)C(=O)Cc2cc(NC(=O)Nc3ccc4c(c3)OCO4)ccc2O[C@@H]1CN(C)Cc1ccc(-c2ccccc2)cc1	38	41	-7	-0.22	73
Cc1noc(C)c1S(=O)(=O)Nc1ccc2c(c1)C(=O)N([C@H](C)CO)C[C@H](C)[C@H](CN(C)Cc1ccc(C(=O)Nc3ccccc3N)cc1)O2	11	x	-2	-0.16	108*
O=C(N/N=C/c1ccc([N+](=O)[O-])o1)c1ccc(O)cc1	61	10	-7	0.42	140*
Cc1ccc(S(=O)(=O)Nc2ccc3c(c2)C(=O)N([C@@H](C)CO)C[C@H](C)[C@@H](CN(C)Cc2ccc(Cl)c(Cl)c2)O3)cc1	6	-1	-1	-0.34	106*
COC(=O)c1ccccc1NC(=O)CN(c1ccc(Br)c(C)c1)S(C)(=O)=O	4	x	-1	x	9
C[C@H](CO)N1C[C@H](C)[C@H](CN(C)Cc2ccc(-c3ccccc3)cc2)Oc2ccc(NS(=O)(=O)c3ccc(F)cc3)cc2C1=O	-7	x	x	-0.015	41
C[C@@H]1CCCCO[C@@H](CN(C)C(=O)NC2CCCCC2)[C@@H](C)CN([C@H](C)CO)C(=O)c2cc(NC(=O)Nc3ccc(C(F)(F)F)cc3)ccc2O1	18	16	0	0.22	99*
CC(Oc1ccc(Cl)cc1Cl)C(=O)Nc1ccccc1C(=O)NC1CCCCC1 (centres undefined)	1	x	x	x	12
COc1ccc(NC(=O)Nc2cccc3c2O[C@@H](CN(C)Cc2ccc(-c4ccccc4)cc2)[C@@H](C)CN([C@H](C)CO)C3=O)cc1	-9	-46	-2	0.27	113*
C[C@@H]1CC(=O)C2=C(C1)C[C@@H](O)[C@@]1(O)C2C(=O)c2cccc(O)c2[C@@H]1O (some centres undefined)	9	-12	1	0.046	4
C[C@H]1CN([C@@H](C)CO)C(=O)CCCn2nncc2CO[C@@H]1CN(C)C(=O)OCc1ccccc1	x	x	x	-11	x
CCOC(=O)n1ccn(C)c1=S	u	-7	x	-0.25	0
C=CCN1C(=O)C(O)(CC(=O)c2ccc(OC)c([N+](=O)[O-])c2)c2ccccc21 (centres undefined)	21	x	-10	x	119*
C[C@H](CO)N1C[C@H](C)[C@H](CN(C)Cc2ccc(C(=O)Nc3ccccc3N)cc2)Oc2ccc(NC(=O)Nc3ccc(C(F)(F)F)cc3)cc2CC1=O	17	x	-3	-0.15	140*
Cc1ccc(S(=O)(=O)Nc2ccc3c(c2)C(=O)N([C@@H](C)CO)C[C@H](C)[C@H](CN(C)Cc2ccc(-c4ccccc4)cc2)O3)cc1	-1	x	1	-0.045	56
C[C@H]1CN([C@@H](C)CO)C(=O)c2cccc(NC(=O)CCCCCC(=O)Nc3ccccc3N)c2O[C@H]1CN(C)Cc1ccc(C(F)(F)F)cc1	35	x	0	-0.083	100*
C[C@H]1CN([C@@H](C)CO)C(=O)Cc2cc(NS(=O)(=O)c3ccc(Cl)cc3)ccc2O[C@@H]1CN(C)Cc1ccccc1	44	-26	-3	0.41	107*
C=CC1(C)C=C2CCC3C(C)(C)C(O[C@@H]4O[C@@H](CO)[C@H](O)[C@H]4O)CCC3(C)C2CC1O[C@@H]1O[C@H](C)[C@H](O)[C@H](O)[C@H]1O (some centres undefined)	1	-8	0	0.41	-7
N#CC(=C(/N)Sc1ccccc1N)/C(C#N)=C(\N)Sc1ccccc1N	35	5	x	2	94*
O=C(NCc1ccccn1)Nc1ccc([N+](=O)[O-])cc1	-56	x	-1	x	22
O=C(NCCCn1ccnc1)c1cc(-c2cccnc2)nc2ccc(Cl)cc12	0	x	x	x	-6
O=C(NCC1CCCO1)c1cc(S(=O)(=O)N2CCCC2)c(Cl)cc1Cl (centres undefined)	-1	x	0	x	-1
C[C@H](CO)N1C[C@H](C)[C@@H](CN(C)Cc2ccc3c(c2)OCO3)Oc2ccc(NC(=O)Nc3ccc(C(F)(F)F)cc3)cc2C1=O	-1	x	0	0.065	11
Clc1ccc(COC(Cn2ccnc2)c2ccc(Cl)cc2Cl)c(Cl)c1 (centres undefined)	11	65*!	x	-0.024	28
CCN(CC)c1ccc2cc(C(N)=O)c(=Nc3ccc(F)cc3)oc2c1	2	-27	-1	0.19	94*
Cc1ccc(S(=O)(=O)Nc2ccc3c(c2)CC(=O)N([C@@H](C)CO)C[C@H](C)[C@H](CN(C)Cc2ccc(Oc4ccccc4)cc2)O3)cc1	10	28	3	-0.087	120*
COc1ccc(S(=O)(=O)Nc2ccc3c(c2)C(=O)N([C@H](C)CO)C[C@H](C)[C@H](CN(C)S(=O)(=O)c2ccc(Cl)cc2)OCCCC[C@@H](C)O3)cc1	21	7	-7	-0.027	107*

Bioassay records deposited in PubChem by Broad Institute.
